{
  "source": "the OligoGym collection",
  "data": [
    {"biological_target": "TC2N", "test": "pooled miR-30 sensor sort-seq; sequence = guide strand", "settings": "shRNA", "values": [
      {"sequence": "TAAAACTGTGATCCAGATCTGT", "sensor-assay potency score (higher = more potent)": -0.0159},
      {"sequence": "TTATAAATCAACTCTCCCGAGC", "sensor-assay potency score (higher = more potent)": -0.579},
      {"sequence": "TTGAAGAAGAACTACTGGGTAC", "sensor-assay potency score (higher = more potent)": -0.298},
      {"sequence": "TTTAATAGCAAATACAAACGTT", "sensor-assay potency score (higher = more potent)": -0.37},
      {"sequence": "TTACTGTCTGTGTCTCTTGTTG", "sensor-assay potency score (higher = more potent)": -0.31},
      {"sequence": "TTAAATCACAAACCGATCCATA", "sensor-assay potency score (higher = more potent)": -0.989},
      {"sequence": "TTAATAGCAAATACAAACGTTT", "sensor-assay potency score (higher = more potent)": -0.542},
      {"sequence": "TAGCATTTTGACTATTTGGGAC", "sensor-assay potency score (higher = more potent)": -0.206},
      {"sequence": "TTTCTTCTTACAGAGCTTCGAC", "sensor-assay potency score (higher = more potent)": -0.277},
      {"sequence": "TGAACTGGAAAGTTCTACCTTT", "sensor-assay potency score (higher = more potent)": 0.507},
      {"sequence": "TTACTGTCTCTTTCCACTGGTT", "sensor-assay potency score (higher = more potent)": -0.545}
    ]},
    {"biological_target": "TCEA3", "test": "pooled miR-30 sensor sort-seq; sequence = guide strand", "settings": "shRNA", "values": [
      {"sequence": "TTGAGGTTGCTTATGCGGCTGC", "sensor-assay potency score (higher = more potent)": -0.208},
      {"sequence": "TTCCGGTACTTCATGTCCGTGC", "sensor-assay potency score (higher = more potent)": 0.146},
      {"sequence": "TACTTCATGTCCGTGCTCTTGA", "sensor-assay potency score (higher = more potent)": 0.446},
      {"sequence": "TTCTTCTTGCATTTGCTGCACT", "sensor-assay potency score (higher = more potent)": -0.468},
      {"sequence": "TTGGTAGATATGATCTTCGATT", "sensor-assay potency score (higher = more potent)": -0.766},
      {"sequence": "TCTGATGCCATCTTGTCACAGT", "sensor-assay potency score (higher = more potent)": -0.177},
      {"sequence": "ATAGGTGCAGTTCTTCTTCTTG", "sensor-assay potency score (higher = more potent)": -0.625},
      {"sequence": "TCGATTTCTGATGCCATCTTGT", "sensor-assay potency score (higher = more potent)": -0.388},
      {"sequence": "ATTAACAGCAACTCCAATCCTG", "sensor-assay potency score (higher = more potent)": 0.388},
      {"sequence": "TTAACAGCAACTCCAATCCTGG", "sensor-assay potency score (higher = more potent)": -0.797},
      {"sequence": "TCTTGTCACAGTTGACTCCATA", "sensor-assay potency score (higher = more potent)": -0.75},
      {"sequence": "TTCTTCTTCTTGCATTTGCTGC", "sensor-assay potency score (higher = more potent)": -0.856}
    ]}
  ]
}
